We go through seven compounds from PubChem BioAssay (Tox21).

A number with no mark means an inactive call. Records with an inconclusive call do not appear. The source made the active and inactive calls. Unless noted, calls follow the shape of the dose curve; as a rule, active = well fitted curve in the direction sought with a large enough effect in the repeat runs; inconclusive = weak or mixed curves; inactive = no such curve, though single readings can be large; an effect the other way counts as inactive or inconclusive.

The nature of test [1]: qHTS assay to identify small molecule agonists of H2AX (AID 1224845; active = well fitted activation curve with a large enough effect in the signal ratio in the repeat runs, not every such curve was filed as active; the % refers to the signal ratio). Put shortly: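 Phospho-H2AX Ser139 measured by HTRF (ex 320 nm; em 665 and 620 nm) after 24 hr antibody incubation. Compounds, 15 concentrations, 0.76% DMSO, were applied to CHO-K1 cells for 3hr at 37C before lysis.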
The nature of test [2]: qHTS assay to identify small molecule agonists of the hypoxia (HIF-1) signaling pathway (AID 1224846; active = well fitted activation curve with a large enough effect in the signal ratio in the repeat runs, not every such curve was filed as active; the % refers to the signal ratio). Put shortly:
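HRE-bla ME-180 beta-lactamase reporter cells in medium with 0.5% dialyzed FBS, pre-incubated 5 h then exposed to compounds 17 h at 37C, 5% CO2; reporter induction read with CCF4-AM FRET substrate.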
For orientation: Quantitative high-throughput screening tests each substance at several concentrations.

Test [3] can be described thus: qHTS assay to identify small molecule agonists of H2AX - cell viability counter screen (AID 1224847; calls by dose curve; also: top concentration of the series differs between compounds; nearly all actives have a fitted effect of over 30% in size). Put shortly: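 Read-out: CellTiter-Glo luminescence, 30 min RT. Cells: wild-type CHO-K1, 1000/well, 10% FBS, plated overnight at 37C. Treatment: 15 concentrations, 3 hr, 37C, 0.76% DMSO.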
Test [4] in a line: qHTS assay to identify small molecule antagonists of the estrogen related receptor (ERR) signaling pathway from Tox21 library (AID 1224848). Also: nearly all actives have a fitted effect of over 50% in size. Also: potency is read from the fitted curve at half-maximal effect. Put shortly: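 Reading was by luminescence 30 min after ONE-Glo addition. Before that, ERR cells at 2,000 per well had rested 6 h at 37 C/5% CO2 and then received pin-tooled compounds in DMSO for 18 h at 37 C.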
The nature of test [5]: qHTS assay to identify small molecule agonists of the estrogen related receptor (ERR) signaling pathway from Tox21 library (AID 1224849; calls by dose curve; also: nearly all actives have a fitted effect of over 15% in size). As to conditions: ERR reporter cell line, ONE-Glo luciferase, 18 h; at 92.4 µM (top of the series) unless noted. Put shortly:
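ERR reporter cells (NTP line) pre-incubated 6 hours at 37 C, then exposed to compounds for 18 hours at 37 C. ONE-Glo luciferase luminescence was read after 30 minutes at room temperature.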

A short description of test [6]: qHTS RealTime-Glo MT Cell Viability Assay in HepG2 cells - 24 hour (AID 1224867). Also: nearly all actives have a fitted effect of over 50% in size. Put shortly:
(§1)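 Tox21 10K library screened in qHTS format on HepG2 cells carrying RealTime-Glo reagents. Compounds were added after a 5 h preincubation, and the luminescent signal from continuous culture was measured repeatedly during 40 h treatment.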

Test [7] is described as follows: qHTS RealTime-Glo MT Cell Viability Assay in HEK293 cells - 32 hour (AID 1224868). Also: nearly all actives have a fitted effect of over 50% in size. Also: potency is read from the fitted curve at half-maximal effect. Put shortly: (§2)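 Luminescence generated by NanoLuc from substrate produced by living HEK293 cells served as the viability signal. Each value reflects the reading at its stated time point during continuous 40 h compound exposure at 37 C.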
The nature of test [8]: A CellTox Green Cytotoxicity Assay to monitor cytotoxicity in HEK293 cells - 0 hour (AID 1224869). Also: nearly all actives have a fitted effect of over 50% in size. Put shortly: (§3)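 HEK293 cells, 600/well, were preincubated 5 hours and then exposed to compounds at 37 C for up to 40 hours. A cell-impermeant cyanine dye staining dead-cell DNA was read by fluorescence at 0, 8, 16, 24, 32 and 40 h time points.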
The nature of test [9]: A CellTox Green Cytotoxicity Assay to monitor cytotoxicity in HEK293 cells - 40 hour (AID 1224871). Also: nearly all actives have a fitted effect of over 45% in size. Put shortly:
as §3

Test [10] can be described thus: qHTS RealTime-Glo MT Cell Viability Assay in HEK293 cells - 16 hour (AID 1224872). Also: nearly all actives have a fitted effect of over 50% in size. Also: potency is read from the fitted curve at half-maximal effect. Put shortly: as §2
A short description of test [11]: qHTS RealTime-Glo MT Cell Viability Assay in HepG2 cells - 8 hour (AID 1224873). Also: nearly all actives have a fitted effect of over 55% in size. Put shortly:
(§4)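 Real-time viability: cells seeded at 600 per well together with NanoLuc and cell-permeant prosubstrate, compounds added after 5 h incubation. Luminescence tracked at 0, 8, 16, 24, 32 and 40 h of exposure.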

Test [12] is described as follows: qHTS RealTime-Glo MT Cell Viability Assay in HEK293 cells - 40 hour (AID 1224874). Also: nearly all actives have a fitted effect of over 50% in size. Also: potency is read from the fitted curve at half-maximal effect. As to conditions: RealTime-Glo luminescence; max response: stronger effect = lower value. Put shortly: (§5)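 600 cells/well were plated with the nonlytic NanoLuc/prosubstrate reagent, pre-incubated 5 h, then given 23 nL of compound in DMSO. Incubation at 37 C for 40 h, with luminescence from viable-cell-reduced substrate read repeatedly from 0 h.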

Test [13] can be described thus: A CellTox Green Cytotoxicity Assay to monitor cytotoxicity in HEK293 cells - 24 hour (AID 1224875). Also: nearly all actives have a fitted effect of over 45% in size. Put shortly:
as §3

Test [14] in a line: A CellTox Green Cytotoxicity Assay to monitor cytotoxicity in HepG2 cells - 16 hour (AID 1224876). Also: nearly all actives have a fitted effect of over 45% in size. Put shortly: (§6)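 HepG2 cells, 600/well, preincubated 5 h with CellTox Green dye, then exposed to Tox21 compounds in DMSO at 37 C for up to 40 h. Dead-cell DNA fluorescence read at the indicated time point.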
The nature of test [15]: qHTS RealTime-Glo MT Cell Viability Assay in HepG2 cells - 32 hour (AID 1224877). Also: nearly all actives have a fitted effect of over 55% in size. Put shortly:
as §1

Test [16] can be described thus: A CellTox Green Cytotoxicity Assay to monitor cytotoxicity in HepG2 cells - 24 hour (AID 1224878). Also: nearly all actives have a fitted effect of over 45% in size. Put shortly: as §6
Test [17] in a line: A CellTox Green Cytotoxicity Assay to monitor cytotoxicity in HepG2 cells - 40 hour (AID 1224879). Also: nearly all actives have a fitted effect of over 40% in size. Put shortly:
as §6

Test [18] can be described thus: qHTS RealTime-Glo MT Cell Viability Assay in HEK293 cells - 0 hour (AID 1224880). Put shortly: as §5
A short description of test [19]: A CellTox Green Cytotoxicity Assay to monitor cytotoxicity in HEK293 cells - 32 hour (AID 1224881). Also: nearly all actives have a fitted effect of over 40% in size. Put shortly:
as §3

The nature of test [20]: qHTS RealTime-Glo MT Cell Viability Assay in HepG2 cells - 40 hour (AID 1224870). Also: nearly all actives have a fitted effect of over 50% in size. Put shortly:
as §4
% is scaled to controls: 0 for no effect and ±100 for the full control effect.

Consider `Clc1cccc(SC2CCNCC2)n1`, for which the Potency result in [1], in test [3], in [4], in test [6], in [7] and in test [8] was “inactive” in each case. Also, the Potency result in [9], in test [10], in [11], in test [13], in test [14] and in test [15] was “inactive” each time. Moreover, the Potency result in test [16], in test [17], in [18] and in test [19] was “inactive” in each case. Moreover, the compound was called inactive in [2]. Besides, the activity change, positive = activation in test [5] was 0.887% [at 42.5 µM]. Besides, the max response in test [12] was 1.39%.
`Cn1cc[n+](C)c1` (tested in a mixture with another compound): the Potency entry in [1], in test [3], in test [6], in test [7], in test [8] and in test [20] was “inactive” in each case. In addition, the Potency entry in [9], in test [10], in test [11], in [13], in test [14] and in test [15] was “inactive” throughout. The Potency entry in test [16] and in test [17] was “inactive” in each case. Further, the call in test [2] was inactive. Also, the max response in test [12] was 6.73%.
As to `C=CCCl`, the Potency entry in test [1], in [3], in test [6], in test [7], in test [8] and in test [20] was “inactive” in each case. Further, the Potency entry in [9], in test [10], in test [11], in test [13], in test [14] and in [15] was “inactive” each time. In addition, the Potency result in test [16], in [17], in test [18] and in test [19] was “inactive” in each case. For the same compound, in test [2], the outcome was inactive. Besides, the max response in test [12] is -3.44%.
As to `CCCN(CCC)c1c([N+](=O)[O-])cc(S(C)(=O)=O)cc1[N+](=O)[O-]`, the Potency entry in test [1], in [3], in [6], in [8], in [20] and in test [9] was “inactive” throughout. For the same compound, the Potency entry in test [11], in test [13], in test [14], in test [15], in test [16] and in [17] was “inactive” in each case. Also, the Potency result in test [18] and in [19] was “inactive” throughout. Also, in test [2], the result was inactive. In [5], the activity change, positive = activation is -24.5%. In addition, the Potency in [7] is 13.8 µM (active); in [10], 15.5 µM (active); in test [12], 15.5 µM (active).
For `COC(=O)C(C)N(C(=O)Cc1ccccc1)c1c(C)cccc1C` (stereo not drawn), the Potency result in test [1], in test [3], in test [6], in test [8], in test [20] and in test [9] was “inactive” in each case. Besides, the Potency result in [11], in test [13], in [14], in [15] and in test [19] was “inactive” in each case. Besides, the call in test [2] was inactive. For the same compound, the Potency in test [4] was 30.6 µM (active). The activity change, positive = activation in test [5] was -38.3%.
With `CCBr`, the Potency entry in [1], in test [3], in test [4], in [6], in test [7] and in test [8] was “inactive” each time. The Potency result in test [9], in test [10], in test [11], in [13], in [14] and in test [15] was “inactive” in each case. Moreover, the Potency result in test [16], in [17], in test [18] and in [19] was “inactive” each time. Besides, in [2], the compound was classed as inactive. Moreover, in test [5], the activity change, positive = activation was 6.77%. Besides, the max response in [12] is 6.85%.
`CC(C)(Cl)[N+](=O)[O-]`: the Potency entry in test [1], in [3], in test [6], in test [7], in test [8] and in test [20] was “inactive” each time. Further, the Potency entry in test [9], in test [10], in [11], in test [13], in test [14] and in [15] was “inactive” each time. Besides, the Potency entry in test [16], in [17] and in test [18] was “inactive” each time. Moreover, in test [2], the call was inactive. For the same compound, in [5], the activity change, positive = activation is -29.2%. Further, in test [12], the max response was 2.49%.
